Among the test systems are DU-145 prostate; K-562 leukemia; MALME-3M melanoma; MDA-MB-231 breast; RXF 393 renal; SF-268 CNS; SF-295 CNS; SF-539 CNS; UACC-257 melanoma; M14 melanoma; HCT-15 colon; HT29 colon; SNB-75 CNS; SNB-19 CNS; U251 CNS; PC-3 prostate; SK-MEL-5 melanoma; UACC-62 melanoma; LOX IMVI melanoma; SK-MEL-28 melanoma.
Experiment in all cases: NCI-60 one-dose screen, 48 h (100 = growth as untreated, 0 = no growth, -100 = all killed)
Common to all, as to settings: 10 µM unless noted

This passage reports growth results from PubChem BioAssay (NCI).

About 83,000 compounds went through this panel and 20% of them were active in at least one assay; those are over-represented in the sample as a whole.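 Treatment: one concentration, 48 hours, 96-well format. Scoring: percent growth, with anything below 10 considered active.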 Values without a mark were called inactive. The source made the active and inactive calls.

For `CCc1ccc(CCC(=O)Nc2ncc(Cc3cc(Cl)ccc3Cl)s2)o1`, the growth with DU-145 prostate was 18.5%; in the experiment with K-562 leukemia it was 9.71% (active); in the experiment with MALME-3M melanoma, 43.5%; in the experiment on MDA-MB-231 breast, 28.6%; in the experiment with RXF 393 renal it was -32.5% (active); in the experiment with SF-268 CNS it was 60.9%. The growth is 6.84% (active) with SF-295 CNS; -6.72% (active) in the experiment on SF-539 CNS; 69.9% in the experiment with UACC-257 melanoma; 6.6% (active) with M14 melanoma; 13% in the experiment on HCT-15 colon; 2.01% (active) in the experiment on HT29 colon. The growth in the experiment on SNB-75 CNS was -12.1% (active); in the experiment with SNB-19 CNS it was 21%; with U251 CNS, 21.7%; in the experiment with PC-3 prostate it was 23.8%; in the experiment with SK-MEL-5 melanoma, 25.2%; with UACC-62 melanoma, 18.7%. Further, the growth in the experiment on LOX IMVI melanoma is 30.2%; in the experiment with SK-MEL-28 melanoma, 55.9%.
For the molecule `O=C(CN1CCN(c2cc3c(cc2F)c(=O)c(C(=O)O)cn3C2CC2)CC1)N/N=C/c1ccco1`, the growth in the experiment with DU-145 prostate is 106%; in the experiment on K-562 leukemia, 95%; in the experiment with MALME-3M melanoma it was 92.2%; in the experiment on MDA-MB-231 breast, 98.7%; with RXF 393 renal, 112%; in the experiment on SF-268 CNS, 93.8%. Moreover, the growth in the experiment on SF-295 CNS is 100%; in the experiment on SF-539 CNS, 93.2%; in the experiment with UACC-257 melanoma it was 93.9%; in the experiment with M14 melanoma it was 96.6%; in the experiment with HCT-15 colon, 102%; in the experiment with HT29 colon it was 104%. The growth in the experiment with SNB-75 CNS is 87.9%; in the experiment with SNB-19 CNS it was 99.7%; in the experiment with U251 CNS, 96.7%; in the experiment on PC-3 prostate, 93.5%; in the experiment with SK-MEL-5 melanoma it was 94.5%; in the experiment with UACC-62 melanoma, 93.5%. Also, the growth with LOX IMVI melanoma is 90.8%; with SK-MEL-28 melanoma it was 97.9%.
Consider `C=CCOC(=O)C1=C(C)N(CC)C(=O)NC1c1c(Cl)n(C)c2ccccc12` (stereo not given), for which the growth with DU-145 prostate is 106%; in the experiment on K-562 leukemia, 99.1%; in the experiment with MALME-3M melanoma, 99.3%; with MDA-MB-231 breast, 96.7%; with RXF 393 renal, 108%; with SF-268 CNS it was 92.9%. Besides, the growth in the experiment with SF-295 CNS is 88.6%; in the experiment with SF-539 CNS, 98.4%; in the experiment on UACC-257 melanoma it was 98.4%; in the experiment with M14 melanoma it was 88.6%; in the experiment on HCT-15 colon it was 82.5%; in the experiment with HT29 colon it was 89.8%. The growth is 92.3% in the experiment on SNB-75 CNS; 99.9% in the experiment with SNB-19 CNS; 97.9% with U251 CNS; 87.7% in the experiment on PC-3 prostate; 100% in the experiment with SK-MEL-5 melanoma; 82.6% in the experiment with UACC-62 melanoma. The growth in the experiment on LOX IMVI melanoma was 88.6%; in the experiment with SK-MEL-28 melanoma, 104%.
With `O=c1cc(-c2ccccc2)[nH]c2ncc(-c3ccc(F)cc3)n12`, the growth with DU-145 prostate was 94.6%; in the experiment on K-562 leukemia it was 18.5%; in the experiment on MALME-3M melanoma, 77.8%; in the experiment on MDA-MB-231 breast, 62%; in the experiment with RXF 393 renal, 72.3%; with SF-268 CNS it was 80.6%. Moreover, the growth with SF-295 CNS was 46%; in the experiment on SF-539 CNS, 73.8%; in the experiment with UACC-257 melanoma it was 83.1%; in the experiment with M14 melanoma, 50.4%; in the experiment with HCT-15 colon, 37.7%; in the experiment with HT29 colon, 40.6%. For the same molecule, the growth is 68.3% in the experiment with SNB-75 CNS; 68.3% with SNB-19 CNS; 56% in the experiment with U251 CNS; 56.7% with PC-3 prostate; 54.9% in the experiment with SK-MEL-5 melanoma; 36.6% in the experiment on UACC-62 melanoma. Besides, the growth with LOX IMVI melanoma is 65.9%; in the experiment on SK-MEL-28 melanoma it was 73.4%.
In the case of `COc1ccc2c(c1)/C(=N/c1n[nH]c(=S)s1)C(=O)N2`, the growth in the experiment on DU-145 prostate is 107%; in the experiment on K-562 leukemia, 82.9%; with MALME-3M melanoma it was 104%; in the experiment on MDA-MB-231 breast, 87.8%; in the experiment on RXF 393 renal it was 113%; in the experiment with SF-268 CNS, 98.8%. The growth was 106% in the experiment on SF-295 CNS; 87.4% in the experiment on SF-539 CNS; 96.5% in the experiment on UACC-257 melanoma; 103% in the experiment with M14 melanoma; 104% in the experiment with HCT-15 colon; 105% in the experiment on HT29 colon. Further, the growth is 75.4% in the experiment on SNB-75 CNS; 99.1% in the experiment on SNB-19 CNS; 93.8% in the experiment on U251 CNS; 91.2% in the experiment on PC-3 prostate; 91.2% with SK-MEL-5 melanoma; 94.8% in the experiment with UACC-62 melanoma. For the same molecule, the growth in the experiment on LOX IMVI melanoma was 95.8%; with SK-MEL-28 melanoma it was 107%.
Turning to `Clc1ccc(-c2cc(-c3ccccc3)nc(NCCNc3ccnc4cc(Cl)ccc34)n2)cc1`, the growth was 13.1% in the experiment with DU-145 prostate; 0.266% (active) in the experiment on K-562 leukemia; -62.7% (active) in the experiment with MALME-3M melanoma; -69.2% (active) in the experiment with MDA-MB-231 breast; 26% in the experiment with RXF 393 renal; 3.04% (active) in the experiment with SF-268 CNS. Also, the growth with SF-295 CNS was 73.2%; with SF-539 CNS it was 74.5%; in the experiment on UACC-257 melanoma it was 13.3%; with M14 melanoma, -69.7% (active); in the experiment with HCT-15 colon, -72.7% (active); with HT29 colon, -16.2% (active). Also, the growth in the experiment with SNB-75 CNS was 75.7%; in the experiment with SNB-19 CNS it was 44.7%; in the experiment with U251 CNS, -85.9% (active); in the experiment on PC-3 prostate, 16.3%; in the experiment with SK-MEL-5 melanoma it was 30.7%; with UACC-62 melanoma, 69%. The growth in the experiment on LOX IMVI melanoma was -76.7% (active); with SK-MEL-28 melanoma, -62.1% (active).
Turning to `CN1CCN(C(=S)SCCCCOc2cc(=O)oc3ccccc23)CC1`, the growth was 90.6% in the experiment with DU-145 prostate; 64.3% with K-562 leukemia; 93.3% with MALME-3M melanoma; 89.1% with MDA-MB-231 breast; 99.5% in the experiment on RXF 393 renal; 87.7% with SF-268 CNS. Moreover, the growth with SF-295 CNS is 77.7%; in the experiment on SF-539 CNS, 98.9%; with UACC-257 melanoma, 85%; with M14 melanoma, 103%; in the experiment with HCT-15 colon it was 88.3%; in the experiment on HT29 colon it was 78.5%. Moreover, the growth in the experiment with SNB-75 CNS is 93.8%; in the experiment with SNB-19 CNS, 94.7%; with U251 CNS, 87%; with PC-3 prostate, 72.7%; with SK-MEL-5 melanoma it was 69.5%; in the experiment on UACC-62 melanoma, 73.9%. Besides, the growth is 93.9% with LOX IMVI melanoma and 109% in the experiment on SK-MEL-28 melanoma.
With `CN1CCN(CC(=O)Nc2ccc3ncnc(Nc4ccc(Oc5cccc(C(F)(F)F)c5)c(Cl)c4)c3c2)CC1`, the growth is 23.9% with DU-145 prostate; -27.3% (active) in the experiment with K-562 leukemia; -77.1% (active) in the experiment on MALME-3M melanoma; -58.1% (active) with MDA-MB-231 breast; -78.6% (active) in the experiment on RXF 393 renal; 11.3% with SF-268 CNS. Besides, the growth in the experiment with SF-295 CNS was -44.7% (active); in the experiment on SF-539 CNS it was -84.5% (active); in the experiment on UACC-257 melanoma, -56.1% (active); in the experiment on M14 melanoma it was -86.5% (active); in the experiment with HCT-15 colon, -12.2% (active); in the experiment on HT29 colon it was -19.2% (active). Besides, the growth in the experiment on SNB-75 CNS was 68.8%; in the experiment with SNB-19 CNS it was 28.5%; in the experiment on U251 CNS, 0.145% (active); with PC-3 prostate, 42.9%; in the experiment with SK-MEL-5 melanoma, -58% (active); with UACC-62 melanoma it was -28.8% (active). Besides, the growth in the experiment with LOX IMVI melanoma is -94.6% (active); in the experiment on SK-MEL-28 melanoma, -89% (active).
With `Cc1ccc2nc(NC(=O)CSc3nc(-c4ccccc4)c(C#N)c4nnnn34)sc2c1`, the growth was 119% in the experiment on DU-145 prostate; 97.8% in the experiment with K-562 leukemia; 109% in the experiment with MALME-3M melanoma; 113% in the experiment with MDA-MB-231 breast; 120% in the experiment with RXF 393 renal; 113% in the experiment with SF-268 CNS. Moreover, the growth in the experiment with SF-295 CNS was 103%; in the experiment with SF-539 CNS, 100%; in the experiment on UACC-257 melanoma, 108%; in the experiment with M14 melanoma it was 99.5%; in the experiment on HCT-15 colon it was 113%; with HT29 colon, 106%. Besides, the growth in the experiment with SNB-75 CNS is 96.6%; in the experiment on SNB-19 CNS it was 102%; in the experiment on U251 CNS, 104%; in the experiment on PC-3 prostate it was 99.7%; in the experiment on SK-MEL-5 melanoma it was 102%; with UACC-62 melanoma it was 94.7%. Also, the growth in the experiment with LOX IMVI melanoma was 96.3%; with SK-MEL-28 melanoma, 111%.
